# Experimental data: the supplement of paper PMC12669032
# A number with no mark means an inactive call.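 The calls were made as follows: active = AUC reduced over 20% with Padj below 0.05 in at least 2 of 3 replicates; inactive = otherwise.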
# Columns and labels:
# Experiment in all cases: growth AUC relative to DMSO control (median of replicates) (fraction); higher = more growth (less inhibition), active = hit call of the paper
# Details in all cases: 20 µM; 24 h
# Coprococcus comes = system: Coprococcus comes
# Summary of the method: (§1)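 Area under the growth curve was normalised to the plate median of solvent-only wells, except on the industrial chemical plate, where row and column medians were used. Curves came from gut bacterial monocultures grown anaerobically at 37 °C in mGAM with 20 µM compound (1% DMSO), starting at OD600 0.05 and read at OD600 every hour for 24 h. The minimum OD of each curve was set to 0, and values are medians of three biological replicates grown on separate days.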
# Escherichia coli ED1a = system: Escherichia coli ED1a
# Summary of the method: as §1
# Escherichia coli IAI1 = system: Escherichia coli IAI1
# Summary of the method: as §1
# Eubacterium rectale = system: Eubacterium rectale
# Summary of the method: as §1
# [1] = system: Fusobacterium nucleatum subsp. animalis
# Summary of the method: as §1
# Lactobacillus gasseri = system: Lactobacillus gasseri
# Summary of the method: as §1
# Lactobacillus paracasei = system: Lactobacillus paracasei
# Summary of the method: as §1
# Odoribacter splanchnicus = system: Odoribacter splanchnicus
# Summary of the method: as §1
# [2] = system: Parabacteroides distasonis
# Summary of the method: as §1
# Parabacteroides merdae = system: Parabacteroides merdae
# Summary of the method: as §1
# Roseburia intestinalis = system: Roseburia intestinalis
# Summary of the method: as §1
# Streptococcus salivarius = system: Streptococcus salivarius
# Summary of the method: as §1
Compound,growth AUC (Coprococcus comes),growth AUC (Escherichia coli ED1a),growth AUC (Escherichia coli IAI1),growth AUC (Eubacterium rectale),growth AUC [1],growth AUC (Lactobacillus gasseri),growth AUC (Lactobacillus paracasei),growth AUC (Odoribacter splanchnicus),growth AUC [2],growth AUC (Parabacteroides merdae),growth AUC (Roseburia intestinalis),growth AUC (Streptococcus salivarius)
CCNS(=O)(=O)C(F)(F)C(F)(F)C(F)(F)C(F)(F)C(F)(F)C(F)(F)C(F)(F)C(F)(F)F,0.995,0.987,0.99,0.975,0.968,1.05,0.891,0.978,1.01,0.947,1.03,0.96
OC(c1ccc(Cl)cc1)(c1ccc(Cl)cc1)C(Cl)(Cl)Cl,1.01,0.998,1.03,0.805,0.977,0.162 (active),1.01,0.687 (active),0.0387 (active),0.777 (active),0.891,0.874
ClCC(Br)CBr (configuration not stated),1,0.985,0.996,0.994,0.995,0.916,0.995,1.02,1,0.996,1,0.973
Cc1cc(C2CC2)nc(Nc2ccccc2)n1,1.04,0.984,0.962,1.05,1.03,0.982,0.969,1.04,1.01,0.894,0.947,1.03
COP(=S)(OC)Oc1nc(Cl)c(Cl)cc1Cl,0.978,0.986,0.997,0.913,0.94,1.07,0.989,0.942,0.937,0.951,1,1.02
Oc1cc(Cl)cc(Cl)c1,1.02,1,1.02,1.08,1.1,1.08,0.957,1.03,0.997,0.973,1.01,1
O=C(O)CCl,0.98,0.995,0.984,0.974,0.929,1.03,1.03,0.986,0.949,1.02,0.962,0.979
CC1=C(C(=O)Nc2ccccc2)SCCO1,0.998,1,1.04,1.06,1.09,0.993,1.04,0.985,1,1.01,1.08,1.08
Oc1ccc(Cl)cc1Cl,1.01,0.974,0.979,1.13,0.93,0.769,1.01,0.969,0.967,0.853,0.907,0.901
CNC(=O)Oc1cc(C)c(S(C)=O)c(C)c1 (configuration not stated),0.997,1.01,0.97,0.884,1.09,0.963,0.952,0.996,1,1.05,0.965,1.01
ClC1=C(Cl)C2(Cl)C(CBr)CC1(Cl)C2(Cl)Cl (configuration not stated),0.994,0.956,0.986,1.01,0.969,0.858,1.03,1.01,0.973,0.973,0.993,1.03
COP(=S)(OC)Oc1ccc(C#N)cc1,1.04,1.04,1.02,1.11,1.04,1.03,1,1.02,1.07,1,1.06,0.959
CC(C)(C)C(O)/C(=C/c1ccc(Cl)cc1Cl)n1cncn1 (mixture of isomers),0.959,0.983,0.979,0.992,1,0.836,0.997,0.86,0.938,0.907,0.929,0.945
CCS(=O)Cc1ccccc1OC(=O)NC (configuration not stated),1.01,0.977,0.971,1.11,1.05,0.854,1.01,0.975,0.8,0.997,1.02,0.987
Oc1c(Br)cc(Br)cc1Br,1.01,0.945,0.845,1,1.03,1.13,0.919,0.748,0.934,0.991,1.08,0.959
CCCCN(CCCC)N=O,0.982,0.995,1,1.02,1.02,1.11,1.02,1,1.16,1.01,1,1.01
ClC1=C(Cl)C(Cl)(C2(Cl)C(Cl)=C(Cl)C(Cl)=C2Cl)C(Cl)=C1Cl,1.05,1.04,1.01,0.861,1.13,1.01,0.987,1,0.958,0.863,0.91,0.962
CC(C)Nc1nc(Cl)nc(NC(C)C)n1,0.958,1.03,0.978,1.07,1.04,0.983,1.06,0.797,1.02,0.968,0.962,0.99
Nc1cc(Cl)ccc1Cl,1,1,1.01,0.989,1.07,1.04,0.958,1,1.02,1.04,1.09,1
NC(=O)/N=C1/SCCN1Cc1ccc(Cl)nc1,0.965,0.999,0.997,1.02,0.984,0.995,0.975,1.03,0.992,0.984,0.989,1.04
COCCOC(=O)C(C#N)(C(=O)c1ccccc1C(F)(F)F)c1ccc(C(C)(C)C)cc1 (configuration not stated),0.971,0.953,0.966,1.05,1.03,0.839,0.908,1,0.723,0.946,1.02,0.917
O=[N+]([O-])c1c(Cl)c(Cl)c(Cl)c(Cl)c1Cl,0.821,1,1.01,0.909,0.942,1.16,0.945,0.946,0.969,0.942,0.993,1
CON(C)C(=O)Nc1ccc(Br)cc1,1.05,1.02,1,1.02,1.07,1.15,1.02,1.01,0.983,1.01,1.06,0.999
CN(C)C(CSS(=O)(=O)[O-])CSS(=O)(=O)[O-].[Na+].[Na+],0.999,0.983,0.998,1.47,1.18,1,1.01,0.951,0.978,0.998,1.24,0.961
CNC(=O)O/N=C/C(C)(C)S(C)(=O)=O,0.98,1.03,1.03,0.939,0.97,1.05,1,0.964,1.04,0.977,1.02,1.04
Nc1ccc(Cl)cc1Cl,1.03,1.01,1,1.01,1.11,1.02,0.976,1.1,1.02,1.01,1.02,1.03

Compound,growth AUC (Coprococcus comes),growth AUC (Escherichia coli ED1a),growth AUC (Escherichia coli IAI1),growth AUC (Eubacterium rectale),growth AUC [1],growth AUC (Lactobacillus gasseri),growth AUC (Lactobacillus paracasei),growth AUC (Odoribacter splanchnicus),growth AUC [2],growth AUC (Parabacteroides merdae),growth AUC (Roseburia intestinalis),growth AUC (Streptococcus salivarius)
CNC(=O)O/N=C/C(C)(C)S(C)=O (configuration not stated),0.987,0.993,1,1.08,0.996,1.01,1.01,0.955,1.02,1,0.994,1.01
CCOc1nc(NC)nc(NC(=O)NS(=O)(=O)c2ccccc2C(=O)OC)n1,0.996,1.02,1.02,0.974,1.04,1.23,1.04,1.04,1.05,1.03,0.992,1.03
Clc1cc(Cl)c(Cl)cc1Cl,0.971,1.02,1.04,0.986,1.15,0.973,0.991,1.01,1.05,0.998,0.962,0.935
COC(=O)[C@@H](C)N(C(=O)Cc1ccccc1)c1c(C)cccc1C,0.978,1.02,1.02,0.991,0.913,0.944,0.979,0.925,0.948,0.921,1.01,0.958
NC(=S)c1c(Cl)cccc1Cl,1.01,0.994,0.979,1.22,0.822,0.884,0.953,0.985,0.965,0.887,1,0.943
CN1CSC(=S)N(C)C1,0.957,0.991,0.994,1.06,0.966,1.07,1.04,0.988,0.991,0.976,1.03,0.983
CCc1cccc(C)c1N(C(=O)CCl)C(C)COC (configuration not stated),1.03,1.02,0.983,1.02,1.1,1.04,1.02,0.972,1.03,0.991,1.07,1.05
CCOC(=O)C(Cl)Cc1cc(-n2nc(C)n(C(F)F)c2=O)c(F)cc1Cl (configuration not stated),0.963,0.986,0.941,0.794,0.987,1.01,0.966,0.988,0.963,0.925,1.03,1.03
CC1(C)C(C=C(Cl)Cl)C1C(=O)OCc1cccc(Oc2ccccc2)c1 (mixture of isomers),0.964,1.02,0.98,0.911,0.954,0.864,1.01,0.977,1,0.951,0.921,0.979
C#CC(C)(C)NC(=O)c1cc(Cl)cc(Cl)c1,1,0.984,0.963,1.04,0.95,0.91,1.03,1.06,1.01,1.01,0.936,0.914
COc1nc(C)nc(NC(=O)NS(=O)(=O)c2ccccc2Cl)n1,0.971,0.982,0.988,0.986,1.02,1.07,1.01,0.952,1.01,0.979,0.995,0.992
c1ccc2c(c1)-c1cccc3cccc-2c13,0.92,0.941,1,0.91,0.954,1.03,0.98,1,0.938,0.935,0.956,0.972
COC(=O)/C(C)=C/OP(=S)(OC)OC,0.989,0.987,0.97,0.95,1.01,1.06,1.07,0.95,1.03,0.999,0.981,1.01
COP(=O)(OC)Oc1ccc(SC)c(C)c1,0.991,1,1.02,0.96,0.986,1.1,1,0.994,1.02,1.05,1.02,1
N#CN=C1SCCN1Cc1ccc(Cl)nc1,1.04,0.966,0.996,0.979,1.11,1.03,0.963,1.02,1.03,1.01,1.01,1.01
O=[N+]([O-])c1ccc2ccc3cccc4ccc1c2c34,0.972,0.988,0.99,0.577 (active),0.401 (active),0.99,1.02,0.0656 (active),0.579 (active),0.495 (active),1.28,1.06
Cc1cnc2c(C(=O)O)c(Cl)ccc2c1,0.983,0.977,0.987,0.934,0.952,0.952,1.05,0.968,0.967,1.01,0.937,0.969
CCSC(=O)N1CCCCCC1,1.02,0.991,0.993,0.977,1.06,1.06,0.954,0.947,0.997,1,1,1.01
CCCCOCN(C(=O)CCl)c1c(CC)cccc1CC,0.996,1.02,1.04,1.03,1.12,1.02,1.04,0.909,0.963,0.976,0.97,0.915
Oc1ccc(C(c2ccc(O)cc2)(C(F)(F)F)C(F)(F)F)cc1,1.06,0.969,1,0.792 (active),0.595 (active),0.577,0.727,0.0871 (active),0.0433 (active),0.515 (active),0.661 (active),0.85
O=C1C2(Cl)C3(Cl)C4(Cl)C(Cl)(Cl)C5(Cl)C3(Cl)C1(Cl)C5(Cl)C24Cl (configuration not stated),0.0378 (active),0.98,0.969,0.696,0.757,0.135 (active),0.061 (active),0.0248 (active),0.0157 (active),0.0229 (active),0.0478 (active),0.0301 (active)
CCNc1nc(Cl)nc(NC(C)C)n1,1.01,1.02,0.992,1.06,1.03,0.976,1.08,1.07,1.05,0.999,1.09,0.966
CS/C(C)=N/OC(=O)N(C)SN(C)C(=O)O/N=C(\C)SC,0.98,1.02,1.01,1.17,1.04,1.05,0.941,1.04,1.03,1.03,1.01,0.955
CCCN(CC1CC1)c1c([N+](=O)[O-])cc(C(F)(F)F)cc1[N+](=O)[O-],0.995,1.01,1.03,1,1.09,1.11,0.977,0.943,1.03,1.03,1.06,1.03
COc1cc(OC)n2nc(S(=O)(=O)Nc3c(Cl)ccc(C)c3Cl)nc2n1,1.02,0.993,1.02,0.994,0.9,1.09,0.978,1.02,1.06,0.986,0.999,0.954
